# Among all 580,000 compounds or so, about 6,100 (1.1%) were called active. Another 15% or so got no clear call; they are omitted. The call rests on the fitted dose curve; in most records, active means well fitted inhibition curve with a large enough effect; inconclusive means small, poorly fitted or top-dose-only effect, or another doubt; inactive means no such curve, though single readings can be large or run the other way. The sample as a whole holds a higher share of actives than the screen did.
# Molecular target: Polyunsaturated fatty acid lipoxygenase ALOX12 (Homo sapiens) (UniProt P18054)
# Sequence (P18054 whole entry, looked up): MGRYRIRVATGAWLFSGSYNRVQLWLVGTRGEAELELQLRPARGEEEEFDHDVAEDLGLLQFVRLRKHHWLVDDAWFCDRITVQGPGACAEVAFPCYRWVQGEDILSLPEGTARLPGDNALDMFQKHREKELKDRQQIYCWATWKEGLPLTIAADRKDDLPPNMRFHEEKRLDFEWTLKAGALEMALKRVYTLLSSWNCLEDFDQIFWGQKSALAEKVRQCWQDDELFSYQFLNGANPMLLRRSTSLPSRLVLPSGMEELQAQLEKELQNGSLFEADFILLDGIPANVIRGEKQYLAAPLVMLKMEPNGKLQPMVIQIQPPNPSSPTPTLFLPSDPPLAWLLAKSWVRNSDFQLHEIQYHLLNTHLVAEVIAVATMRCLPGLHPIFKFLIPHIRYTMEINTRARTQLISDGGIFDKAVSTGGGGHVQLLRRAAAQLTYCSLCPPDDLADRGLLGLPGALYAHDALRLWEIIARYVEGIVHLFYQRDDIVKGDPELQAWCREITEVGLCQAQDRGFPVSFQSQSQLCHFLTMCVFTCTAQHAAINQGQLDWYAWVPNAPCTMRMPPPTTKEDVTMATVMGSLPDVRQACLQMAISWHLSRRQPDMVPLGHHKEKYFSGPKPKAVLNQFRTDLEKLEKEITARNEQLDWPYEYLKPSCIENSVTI
# Experiment: Primary qHTS assay for inhibitors of human arachidonate 12S-lipoxygenase (ALOX12): Round 2
# Conditions: purified 12hLO, xylenol orange hydroperoxide absorbance; series mostly up to 108 µM; activity change, negative = inhibition: at the top concentration
# Summary of the method: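 Purified human 12hLO at 150 nM in 25 mM Hepes, 0.01% Triton X-100, pH 7.0, preincubated 15 min at room temperature with compound. Reaction started with 40 uM arachidonic acid, 30 min at room temperature. Hydroperoxide measured by Fe-xylenol orange, 573/405 nm absorbance ratio.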
# On the % scale 0 is the no-effect control and ±100 the full control effect; potency means the concentration at half of the fitted maximal effect.
Structure (SMILES),"activity change, negative = inhibition",Potency
CCOC(=O)c1c(C)oc2ccc(N(C(=O)c3ccncc3)S(=O)(=O)c3ccc(CC)cc3)cc12,0% (inactive),–
CC(C)OCC(=O)N1CCN(c2nc(-c3ccccc3)nc3c2CCC3)CC1,1.77% (inactive),–
Cc1ccc(C(=O)Nc2cc3c(cc2N2CCCC2)n(C)c(=O)c(=O)n3C)cc1,12.9% (inactive),–
COc1ccc(OCc2n[nH]c(=S)n2N)cc1,–,15.8 µM (active)
Cc1nn(-c2ccc(F)cc2)c(Oc2ccccc2F)c1CCC(=O)NCC1CCCO1 (stereo not given),48.6% (inactive),–
COc1ccc(C(C#N)=C2C=CC(=NO)c3ccccc32)cc1,–,39.8 µM (active)
N#Cc1cccc(-c2ccc3ncnc(NCc4cccs4)c3c2)c1,–,50.1 µM (active)
CC(=O)SC(CC(=O)c1ccccc1)c1ccccc1 (stereo not given),6.08% (inactive),–
COc1ccc(Cl)cc1C(=O)OCCOc1ccccc1F,26.4% (inactive),–
O=C(Cc1ccccc1F)NC(c1ccc2c(c1)CCC2)c1cccs1 (stereo not given),-26.6% (inactive),–
CCC(CC)C(=O)Nc1ccc(S(=O)(=O)Nc2nccs2)cc1,-10.7% (inactive),–
COC(=O)c1ccc2nc(-c3cccc(Br)c3)c(Cc3ccc(OC)cc3C)n2c1,–,7.94 µM (active)
O=C(OCCN1C(=O)c2ccccc2C1=O)Oc1ccccc1,21.2% (inactive),–
Cc1ccccc1N1CCN(S(=O)(=O)c2ccc3ccccc3c2)CC1,-1.81% (inactive),–
COc1ccc(Oc2c(C)oc3cc(OCC(=O)N4CCNC(=O)C4)ccc3c2=O)cc1,-1.25% (inactive),–
O=C(COC(=O)/C=C/c1ccc(Cl)cc1)NC1CCS(=O)(=O)C1 (stereo not given),-5.54% (inactive),–
CC(C)(C)OC(=O)C(C#N)c1cnccn1 (stereo not given),0.566% (inactive),–
CCCCCn1c(=O)[nH]c2cc(C(=O)NCCN(C)CCCC)ccc2c1=O,-11.6% (inactive),–
CCc1ccc(-c2csc(NC(=O)c3nn(CC)c(=O)c4ccccc34)n2)cc1,16.7% (inactive),–
Cc1ccc(NC(=S)Nc2ncccc2C)c(C)c1,–,8.91 µM (active)
COc1ccc(C(=O)NCC[N+](C)(C)C)cc1,–,39.8 µM (active)
C/C(=N\NC(=S)Nc1ccc(C)cc1)c1cc2ccccc2o1,–,25.1 µM (active)
O=C(O)CCC(=O)C(CC(=O)O)CC(=O)O,-22.1% (inactive),–
COc1cccc(NC(=O)C2(C#N)CCCC2)c1,43.9% (inactive),–
COc1ccc(CC(=O)N2CC3ON=C(c4c(F)cccc4Cl)C3C2)cc1OC (stereo not given),0.305% (inactive),–
O=C(CSc1ccc([N+](=O)[O-])cn1)Nc1ccc(N2CCOCC2)c(Cl)c1,-6.2% (inactive),–
N#C/C(=C/NC(=O)c1ccccc1)C(=O)N1CCOCC1,1.49% (inactive),–

Structure (SMILES),"activity change, negative = inhibition",Potency
COc1nc(NCc2ccc(Cl)cc2)nc(OC)n1,0% (inactive),–
CN(C)CCNC(=O)CC1CCN(C(=O)c2nnc(C(=O)Nc3cccc(Cl)c3)s2)CC1,53.9% (inactive),–
CCCc1nc(C#N)c(N2CCN(c3ccccc3)CC2)o1,-22.7% (inactive),–
CN(C)c1ncnc2sc3c(c12)CCN(Cc1ccccc1)C3,48% (inactive),–
CN(Cc1ccccc1)C(=O)C[C@@H]1CCNC[C@@H]1Cc1cc(-c2ccc(C(C)(C)C)cc2)on1,–,25.1 µM (active)
O=C(NC1CCN(Cc2ccccc2)C1)c1cc2ccccc2oc1=O (stereo not given),7.23% (inactive),–
O=C(NCC1CCCO1)c1cc(Cl)c2c(c1)OCCO2 (stereo not given),9.31% (inactive),–
COC(=O)C[C@@H]1C=C[C@@H](NS(=O)(=O)c2cccc(OC)c2)[C@@H](CO)O1,-25.2% (inactive),–
CC(C)c1ccc(C(=O)N/N=C/CCc2ccccc2)cc1,8.22% (inactive),–
COc1ccc(-c2cc(NC=O)c3ncc(-c4ccccc4)n3c2)cc1OC,-5.7% (inactive),–
CCc1cccc(NC(=O)c2cccc(S(=O)(=O)N3CCOCC3)c2)c1,4.89% (inactive),–
Cc1c(Cl)cccc1NC(=O)[C@@]1(CC(=O)O)CC(/C=C/c2ccccc2)=NO1,-17.8% (inactive),–
C=CCNc1nc(Nc2ccc(Cl)cc2)nc(OC)n1,–,39.8 µM (active)
CCn1ccnc1CN(C)Cc1cccc(OCC(O)CN(C)C2CCCCC2)c1 (stereo not given),82.8% (inactive),–
O=C(CN1c2ccccc2S(=O)(=O)c2ccccc21)Nc1cccc(C(F)(F)F)c1,-26.5% (inactive),–
O=C(NCc1coc(-c2cccs2)n1)C1CCCN(C(=O)c2ccc(F)cc2)C1 (stereo not given),-2.26% (inactive),–
CC(=O)NC1(C)CCN(Cc2cccc(-c3ccc(C(=O)c4ccccc4)cc3)c2)C1 (stereo not given),–,39.8 µM (active)
COc1ccc(NC(C)=O)cc1NC(=O)CCn1cnc2c1c(=O)n(C)c(=O)n2C,2.56% (inactive),–
O=C(O)C(c1ccccc1)N1C(=O)/C(=C\c2ccc(-c3cccc(Cl)c3)o2)SC1=S (stereo not given),–,2 µM (active)
CCOC(=O)c1c(NC(C)=O)sc2c(OCC(=O)Nc3ccccc3C)c(C)ccc12,4.61% (inactive),–
Cc1ccc(C(=O)N/C(=C\c2ccco2)C(=O)N2CCSCC2)cc1C,14.6% (inactive),–
O=C(NC1CCN(CCCc2nc3ccccc3o2)CC1)C1CCCCC1,-5.42% (inactive),–
CC(C)Oc1ccc(NC(=O)c2cc3ccccc3o2)cc1,0.347% (inactive),–
O=c1cc2nc(-c3ccccc3)nc(SCCOc3ccc(Cl)cc3)n2[nH]1,0% (inactive),–
NS(=O)(=O)c1ccc2nc(NC(=O)COc3ccccc3)sc2c1,2.54% (inactive),–
N#Cc1ccccc1COC(=O)c1ccc(Br)cc1,-29.1% (inactive),–
COc1ccc(Oc2ccc(NC(=O)Cn3ncc4ccc(OC)c(OC)c4c3=O)cc2)cc1,6.84% (inactive),–

Structure (SMILES),"activity change, negative = inhibition",Potency
O=S(=O)(NC1CC1)c1ccc2c3c(cccc13)CC2,8.58% (inactive),–
Cc1ccccc1CNC(=O)c1cc(-c2ccncc2)nc2ccccc12,-19.4% (inactive),–
COc1cc(C2C(C(=O)c3ccc(C)o3)=C(O)C(=O)N2CCc2ccccc2)ccc1O (stereo not given),–,35.5 µM (active)
Nc1ccc(-c2cc(C(=O)O)c3cc(Cl)ccc3n2)cc1,-28.1% (inactive),–
CCc1ccc(NC(=O)Cc2nc(-c3c(N)n(C)c(=O)n(C)c3=O)cs2)cc1,-21.8% (inactive),–
CCOc1ccc(S(=O)(=O)N2CCC(C(=O)NCc3ccccn3)CC2)cc1Cl,-25.1% (inactive),–
O=C1COc2ccc(Nc3ccccc3F)nc2CN1Cc1ccccc1F,-16.2% [at 176 µM] (inactive),–
CC1(C)Cc2c(sc3c2c(=O)n(CCO)c(=O)n3CCc2ccccc2)CO1,-41.7% (inactive),–
CCN(CC)S(=O)(=O)c1ccc(N2CCOCC2)c(NC(=O)CC2CCCC2)c1,27.8% (inactive),–
CCc1nc2ccc(C(=O)NCc3ccc(OC)cc3)cn2c1N(CC)Cc1cccc(Br)c1,-13.1% (inactive),–
Cc1sc2ncnc(Sc3nnc(-c4ccccc4F)n3C)c2c1C,3.83% (inactive),–
CC(C)c1ccc(/C=C(/C#N)c2nc3ccccc3[nH]2)cc1,-19.9% (inactive),–
Cn1c(=O)c2c(nc(NCc3ccccc3)n2Cc2cccc(F)c2)n(C)c1=O,9.35% (inactive),–
Cc1oc(-c2ccccc2)nc1CC(=O)N(C)CC(=O)Nc1cccc2ccccc12,-14.7% (inactive),–
CCn1c(SCC(=O)Nc2sc(C)c(C)c2C#N)nnc1C1CC1,-2.97% (inactive),–
O=C(Nc1nc2c(s1)CCCC2)c1ccccc1F,-9.3% (inactive),–
CCOc1ccc(OCC)c(NS(=O)(=O)c2ccc3[nH]c(=O)ccc3c2)c1,-14.5% (inactive),–
Cc1ccccc1NC(=O)CSc1nnc(C)n1-n1cccc1,0.567% (inactive),–
Cc1ccc([C@H]2N[C@]3(CCCN(Cc4ccccc4)C3=O)[C@H]3C(=O)N(Cc4ccccc4)C(=O)[C@@H]23)cc1,-20.9% (inactive),–
Cc1ccc(NC(=O)CCC(=O)c2ccc(Br)cc2)cc1,0% (inactive),–
CCOc1ccc2[nH]c(=O)c(CN(CCCO)C(C)=O)cc2c1,13.7% (inactive),–
O=C(CSCc1ccc(Cl)cc1)N1CCCCC1,-10.3% (inactive),–
Cc1ccc(C(=O)N2CCC(c3n[nH]c(=O)n3Cc3ccc(F)cc3)CC2)cc1,10.3% (inactive),–
CCOC(=O)C(NS(=O)(=O)c1ccc(C)cc1)(C(F)(F)F)P(=O)(OCC(C)C)OCC(C)C (stereo not given),–,39.8 µM (active)
CCC(CC)C(=O)Nc1sc(Nc2ccc(C)cc2)nc1C(N)=O,56.5% (inactive),–
C=CCN(C)C(=O)[C@@H](C)C1CC[C@@]2(C)Cc3sc(NS(=O)(=O)c4ccc(Cl)cc4)nc3[C@@H](C)[C@@H]2[C@H]1O (stereo not given in full),–,31.6 µM (active)
Cc1cc(OC(C)C(=O)Nc2sc3c(c2C(N)=O)CCCC3)ccc1Cl (stereo not given),-6.03% (inactive),–

Structure (SMILES),"activity change, negative = inhibition",Potency
COc1ccc(N2CCN(c3nc(-c4ccccc4F)nc4ccccc34)CC2)cc1,-11.4% (inactive),–
CC(=O)c1sc(Nc2ccc(C)c(C)c2)nc1C,-9.89% (inactive),–
CNc1cc(-c2c(C)noc2C)ncn1,-26.5% (inactive),–
COc1cccc(NC(=O)c2ccc3c(c2)NC(C)(COc2ccccc2)CO3)c1 (stereo not given),-2.36% [at 176 µM] (inactive),–
O=C(/C=C(O)/C=C/c1ccc(O)cc1)/C=C/c1ccc(O)cc1,–,28.2 µM (active)
COc1cccc(CN2CCCN(Cc3ccncc3)C(c3ccccc3)CC(=O)NCC2)c1OC (stereo not given),67.7% (inactive),–
O=C(/C=C/c1ccccc1O)c1ccc(Cl)cc1Cl,–,39.8 µM (active)
Cn1c(=O)n(C)c2cc(SCc3ccco3)c(NC(=O)c3ccc(C(C)(C)C)cc3)cc21,–,8.91 µM (active)
CC(O)CNCCOc1cccc(Oc2ccccc2)c1 (stereo not given),-17.6% (inactive),–
CC(=O)CCC1=C(C)CCCC1(C)C,65.1% [at 176 µM] (inactive),–
COc1ccc(-c2nn(-c3ccccc3)cc2/C=C\C(=O)Nc2ccc(C(=O)O)cc2)cc1,–,39.8 µM (active)
CCOc1ccc(N2CC(NC(=O)CC(C)(C)C)CC2=O)cc1 (stereo not given),-1.73% (inactive),–
CCN(CC)S(=O)(=O)c1ccc(-c2csc(-c3ccc(OC)c(OC)c3)n2)cc1,-13.9% (inactive),–
COC(=O)c1ccc2nc(C3CCCCC3)c(Cc3cccc(F)c3)n2c1,-27.2% (inactive),–
Cc1ccc(S(=O)(=O)NC(C)c2cccs2)cc1 (stereo not given),3.7% (inactive),–
COc1cccc(NC(=O)c2csnn2)c1,-18.6% (inactive),–
Fc1ccccc1N1CCN(c2nc(-c3cccnc3)nc3ccccc23)CC1,0.0579% (inactive),–
Cc1ccc(C2CC(=O)C3=C(C2)OC(N)=C(C#N)C32C(=O)Nc3ccccc32)cc1 (stereo not given),6.42% (inactive),–
Cc1cc(/C=N/n2cnnc2)c(C)n1-c1ccc2ncccc2c1,-25.8% (inactive),–
COc1cc(CNCCSc2nnnn2C)ccc1OCc1ccc(Cl)cc1Cl,–,39.8 µM (active)
COc1ccc(/C=C2/C(=O)OCc3cc(OC)c(OC)cc32)c(OC)c1,-14.4% (inactive),–
CC(=O)N1CCN(C(=O)Cn2c(-c3ccccc3)cc3ccccc32)CC1,-56.7% (inactive),–
CCN(CC)C(=O)[C@@H](C)C1CC[C@@]2(C)Cc3sc(N)nc3[C@@H](C)[C@@H]2[C@H]1O (stereo not given in full),48% [at 176 µM] (inactive),–
COC(=O)CC(NC(=O)c1nn(C)c(=O)c2ccccc12)c1ccc(F)cc1 (stereo not given),-8.65% (inactive),–
